# Assay results as given in the OligoGym collection.
# How the values were obtained:
# Assay in all cases: pooled miR-30 sensor sort-seq; sequence = guide strand
# Conditions in all cases: shRNA
# [1] = biological target: EIF4EBP2
# [2] = biological target: ELF2
# [3] = biological target: EIF3M
# [4] = biological target: ENAM
# [5] = biological target: EPDR1
# [6] = biological target: EPHX1
# [7] = biological target: ERCC8
# [8] = biological target: ERCC2
# [9] = biological target: EPHX2
# Note: reference of the scale not given here.
sequence,measurement,setting,value
TGGTGCAATAGTCATGAGGTAG,sensor-assay potency score (higher = more potent),[1],-1.72
TGTTCAAATTGTTTACTTCTAC,sensor-assay potency score (higher = more potent),[1],-0.311
TTTTATCTTGAAGTAGATCTAA,sensor-assay potency score (higher = more potent),[2],-0.166
TTGAACTGATATACAAGCCTCT,sensor-assay potency score (higher = more potent),[2],0.343
TCAAATTGTTTACTTCTACTTT,sensor-assay potency score (higher = more potent),[1],-0.42
ATGTTTCCTGTCGTGATTGTTC,sensor-assay potency score (higher = more potent),[1],-0.959
AAATGATTCGAGTTCCTCCCGG,sensor-assay potency score (higher = more potent),[1],-0.69
TTGGAGTCTTCAATTAAGGTGC,sensor-assay potency score (higher = more potent),[1],-0.116
AATGATTCGAGTTCCTCCCGGT,sensor-assay potency score (higher = more potent),[1],0.498
TTGTCTGCAGTTGACACTGTGC,sensor-assay potency score (higher = more potent),[2],-0.232
TCCAACAGAAACTTTCTGTCAT,sensor-assay potency score (higher = more potent),[1],-0.136
TAGTCATGAGGTAGCTGCGCGG,sensor-assay potency score (higher = more potent),[1],-1.17
TTCAACATCTTTATCATCCTCC,sensor-assay potency score (higher = more potent),[3],0.759
TTCAATTAAGGTGCCAGGGCTA,sensor-assay potency score (higher = more potent),[1],-0.657
TAAATGATTCGAGTTCCTCCCG,sensor-assay potency score (higher = more potent),[1],0.0359
TACTTTGGAGTCTTCAATTAAG,sensor-assay potency score (higher = more potent),[1],-1.27
TATGACTGCACTGATAACTCGA,sensor-assay potency score (higher = more potent),[2],0.372
TGTCATTACAACAGGTACCTGC,sensor-assay potency score (higher = more potent),[2],0.12
AATTGTTTACTTCTACTTTGGA,sensor-assay potency score (higher = more potent),[1],0.534
AAACTTTCTGTCATAAATGATT,sensor-assay potency score (higher = more potent),[1],-1.63
TTCTACTTTGGAGTCTTCAATT,sensor-assay potency score (higher = more potent),[1],-1.52
ATAGTCATGAGGTAGCTGCGCG,sensor-assay potency score (higher = more potent),[1],-0.462
TACTTCTACTTTGGAGTCTTCA,sensor-assay potency score (higher = more potent),[1],-0.613
TAATCTGGCACTTGGAACTGGC,sensor-assay potency score (higher = more potent),[2],-0.333
TTGAGGTATATTGTTCACCTTC,sensor-assay potency score (higher = more potent),[4],-0.314
TACGAGGGAACTCTAGTCCTGG,sensor-assay potency score (higher = more potent),[5],-0.607
TAGGATCTAGCTGACTTTCTGT,sensor-assay potency score (higher = more potent),[5],0.667
TCAATCTTAGTCTTGAAGTGAG,sensor-assay potency score (higher = more potent),[6],-0.441
TCTACTGTCAGCACTTGCTGTT,sensor-assay potency score (higher = more potent),[7],0.468
TTCTTTCAACATCTCTGTCTTT,sensor-assay potency score (higher = more potent),[7],-0.331
AACAGGGATACTGTCTTCCCGG,sensor-assay potency score (higher = more potent),[8],-1.06
TTGACTAAATAAACTATACAGA,sensor-assay potency score (higher = more potent),[7],-1.03
TTAGAGGACCTCTGAAACCAGA,sensor-assay potency score (higher = more potent),[9],-0.75
TATCGAGCAAGGAAGTATGGGC,sensor-assay potency score (higher = more potent),[8],0.161
TCCAAGAATACCAACTCTCGGG,sensor-assay potency score (higher = more potent),[9],-1.01
TCGATGATGATGGTGAAGCCTT,sensor-assay potency score (higher = more potent),[8],-1.27
